# Source: PubChem BioAssay (NCI)
# About 83,000 compounds went through this panel and 20% of them were active in at least one assay; those are over-represented in the sample as a whole.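 Single-dose data. Exposure time 48 hours. Values below 10 considered active.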 A number with no mark means an inactive call. The source made the active and inactive calls.
# Test system: NCI-H460 lung
# Assay: NCI-60 one-dose screen, 48 h (100 = growth as untreated, 0 = no growth, -100 = all killed)
# Conditions: 10 µM unless noted
row,SMILES,growth
1,C/C(=N\N=C1/C(=O)Nc2ccc(Cl)cc21)c1ccc2c(c1)Nc1ccccc1S2,-21.9% (active)
2,CCCSc1nc(NCCc2c[nH]c3ccccc23)c(C#N)c(-c2ccc(F)cc2)n1,14.1%
3,COc1cc(C2CC(c3cc(OC)c(OC)c(OC)c3)=NN2C(C)=O)ccc1OCc1ccccc1 (centres undefined),24.3%
4,Cc1cc2c(cc1Cl)C(=O)/C(=C/c1ccccc1)O2,24.6%
5,COc1ccc2[nH]cc(-c3nc(N)nnc3-c3cn(C)c4ncccc34)c2c1,25%
6,Cc1ccc(C(=O)CSc2nc3ccc(F)cc3c(=O)n2-c2ccc(Cl)cc2)cc1,22.4%
7,CCCCSc1nc(NCCc2c[nH]c3ccccc23)c(C#N)c(-c2ccccc2)n1,14.5%
8,Cn1cc(-c2nc(N)nnc2-c2c[nH]c3ccc(Br)cc23)c2cccnc21,32.8%
9,CN(C)CCOc1ccc(C(=O)C2[C@H](c3ccc(Cl)cc3)[C@@H](c3ccccc3)NC23C(=O)Nc2ccc(Br)cc23)cc1 (some centres undefined),-78.1% (active)
10,CN1CCN(/C(=N\c2sc(-c3ccccc3)nc2-c2ccccc2)c2ccccc2)CC1,42.6%
11,CCCSc1nc(NCCc2c[nH]c3ccccc23)c(C#N)c(-c2ccccc2)n1,25%
12,CCN(CC)c1ccnc(CNCCSC(c2ccccc2)(c2ccccc2)c2ccc(OC)cc2)c1,-87.3% (active)
13,COc1cc2oc(-c3cccc(C(=O)Nc4cccc([N+](=O)[O-])c4)c3)cc(=O)c2c(OC)c1OC,32.3%
14,O=C(COc1ccc(NC(=O)Nc2ccc(Cl)c(Cl)c2)cc1)N=Nc1c(O)[nH]c2ccc([N+](=O)[O-])cc12,3.51% (active)
15,COc1cc(-c2nc3cc(Cl)c(Cl)cc3[nH]2)ccc1OCc1nnc(-c2cccs2)o1,38.8%
16,CCCCCCCCc1ccc(C(=O)Nc2ccc(C)cc2C(=O)O)cc1C,92.7%
17,CCOP(=O)(OCCCl)c1nc(-c2ccc(C)cc2)oc1NCc1ccccc1 (centres undefined),73.2%

row,SMILES,growth
1,NS(=O)(=O)c1ccc(N=Nc2c(O)n(CC(=O)Nc3ccccc3)c3ccccc23)cc1,4.09% (active)
2,CC1(C)CC[C@]2(C(=O)Nc3ccccc3)CC[C@]3(C)C(=CCC4[C@@]5(C)C[C@@H](O)[C@H](O)[C@@](C)(CO)C5CC[C@]43C)C2C1 (some centres undefined),51.4%
3,COc1ccccc1C(=O)NN1C(=O)/C(=C/C2=Cc3ccccc3OC2)SC1=S,120%
4,COc1ccc(NC(=O)[C@H](CO)NC(=O)OC(C)(C)C)cc1C(=O)Nc1cccc(C2CC(=O)c3c(cc(OC)c(OC)c3OC)O2)c1 (some centres undefined),55.3%
5,COc1ccc(C2(SCCNCc3cc(N(C)C)ccn3)c3ccccc3C=Cc3ccccc32)cc1,-14% (active)
6,COc1ccc2[nH]c(O)c(N=NC(=O)COc3ccc(NC(=O)Nc4ccccc4)cc3)c2c1,48.7%
7,COc1cc(/C=C/C(=O)c2ccc(C)cc2)ccc1Oc1nc(Nc2ccc(F)cc2)nc(N(C)C)n1,34.4%
8,CCN(CC)CCOc1ccc(Nc2ncc3cc(-c4ccc(O)c(C#N)c4)c(=O)n(C)c3n2)cc1,85.3%
9,CC(/C=C1\SC(=S)N(CCCC(=O)NC(CC(C)C)C(=O)O)C1=O)=C\c1ccccc1 (centres undefined),99.8%
10,COc1cc2c(c(OC)c1OC)C(=O)CC(c1cccc(NC(=O)c3cc(N)ccc3Cl)c1)O2 (centres undefined),67.2%
11,CC(=O)OC[C@@]1(C)C2CC[C@]3(C)C(CC=C4C5CC(C)(C)CC[C@]5(C(=O)Nc5cccc(C)c5)CC[C@]43C)[C@@]2(C)C[C@@H](OC(C)=O)[C@@H]1OC(C)=O (some centres undefined),12.7%
12,CCCCc1c(Nn2cnnn2)no[n+]1[O-],36.5%
13,CC(C)Sc1nc(NCCc2c[nH]c3ccccc23)c(C#N)c(-c2ccc(F)cc2)n1,5.26% (active)
14,C=C1CCC2C3(C)COC(c4ccc(F)cc4)OC3CCC2(C)C1CC(O)C1=CCOC1=O (centres undefined),93.8%
15,NS(=O)(=O)c1ccc(N=Nc2c(O)n(CC(=O)Nc3ccccc3Cl)c3ccccc23)cc1,14.5%
16,Cc1ccccc1[C@H]1C(C(=O)c2ccc(Cl)cc2)C2(N[C@@H]1c1ccccc1)C(=O)Nc1ccc(Cl)cc12 (some centres undefined),1.55% (active)
17,CCCCCCCCc1ccc(S(=O)(=O)Nc2ccc(CC)cc2C(=O)O)cc1,96.7%
